Screening results as filed in PubChem.
SW480 rereplic – induces DNA re-replication in SW480 colon adenocarcinoma cells | SW480 DNA re-replication, Hoechst DNA content imaging, 48 h | AID 624297 | hit rate 1.8% among 340,000 | Potency, µM (series often up to 46.1 µM), inactives show top-dose re-replication activation, hits mostly activators; further: % of control where 0% means no effect; nearly all actives have a fitted effect of over 55% in size
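Cells (250 per well) received 23 nL compound or DMSO by pin tool and were kept 48 hr at 37 C, 5% CO2. Nuclei were then stained with Hoechst for 40 min and scanned for DNA content.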
ELG1 DNA repair – ELG1-dependent DNA repair inhibition | HEK293T ELG1-luciferase reporter, luminescence, 16 h; DNA damage induced by 5-fluorouridine | Potency, µM (top dose mostly 46.1 µM), without a hit: top-dose activity change, negative = inhibition, usual class: inhibitors | hit rate 2.3% among 330,000; further: on the % scale 0 is the no-effect control and ±100 the full control effect; nearly all actives have a fitted effect of over 55% in size
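5-Fluorouridine DNA damage + compound/DMSO, 2,000 cells/well, 16 h, 37 °C/5% CO2. ONE-Glo, 30 min RT, luminescence. Readout = decrease in reporter signal.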
KB-3-1 tox – KB-3-1 parental cell cytotoxicity. KB-3-1 viability, CellTiter-Glo ATP luminescence, 72 h. Potency, µM (titrated, usually from 46.1 µM), most hits filed as cytotoxic. hit rate 1.4% among 400,000; further: on the % scale 0 is the no-effect control and ±100 the full control effect; nearly all actives have a fitted effect of over 60% in size
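Multi-concentration cytotoxicity screen in KB-3-1 cells grown in DMEM lacking phenol red with 10% FBS. After 72 h at 37 °C with compound, ATP-dependent luminescence was recorded.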
MCF10A rerep – DNA re-replication induction in MCF 10a cells | MCF 10A DNA re-replication, Hoechst nuclear intensity, 48 h | Potency, µM (highest dose often 46.1 µM), for the others: at the highest dose activity, positive = re-replication, most hits filed as activators | hit rate 2.9% among 350,000 | AID 624296; further: % of control where 0% means no effect; nearly all actives have a fitted effect of over 50% in size
KB-V1 MDR tox – kills drug-selected multidrug resistant KB-V1 cells | KB-V1 MDR cells viability, CellTiter-Glo, 72 h | Potency, µM (highest dose often 46.1 µM), actives largely listed as cytotoxic | hit rate 3.4% among 400,000; further: on the % scale 0 is the no-effect control and ±100 the full control effect; nearly all actives have a fitted effect of over 60% in size
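qHTS viability screen in drug-selected KB-V1 MDR cells: 72 h compound treatment at 37 degrees C, ATP luminescence end point.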
* hit, by the source's call; i = inactive; ? = inconclusive; · = no result given; ! = not confirmed by another sample; [ ] = dose if it differs, or a comment. An excerpt weighted towards active compounds, which were near 8.1% of everything screened. The call rests on the fitted dose curve; in most records, active means well fitted curve in the direction sought with a large enough effect; inconclusive means small, poorly fitted or top-dose-only effect, or another doubt; inactive means no such curve, though single readings can be large; an effect the other way counts as inactive or inconclusive. Potency means the concentration at half of the fitted maximal effect.

SMILES | SW480 rereplic | ELG1 DNA repair | KB-3-1 tox | MCF10A rerep | KB-V1 MDR tox
Cn1c(O)c(N=NC(N)=S)c2ccccc21 | -5% | · | · | 14% | ·
CC12CCC(C(=O)Nc3cccnc3)(CC1=O)C2(C)C (stereo unspecified) | -1% | 5% | i | 3% | ?
COc1ccc(CCNC(=O)c2ccc(CN3CCC(Cc4ccccc4)CC3)cc2)cc1OC | -3% | -16% | i | 6% | 3.7µM*
O=C(CSc1oc(-c2ccccc2)nc1S(=O)(=O)c1ccc(Cl)cc1)NC1CCCCC1 | · | · | i | · | i
CCN(CC(=O)Nc1ccc2c(c1)OCCO2)CC(=O)Nc1ccccc1C(F)(F)F | -5% | 10% | i | 6% | 12µM*
O=C(/C=C/c1ccc(OC(F)F)cc1)Nc1cccc(S(=O)(=O)N2CCOCC2)c1 | -3% | 23µM* | ? | ? | ?
COc1ccc(-c2cc(C(=O)O)[nH]n2)cc1OC | 5% | -2% | 23µM* | 0% | i
COc1cccc(N2CCN(C(=O)c3cc(-c4ccc(F)cc4)[nH]c3C)CC2)c1 | 0% | 21µM* | i | ? | i
O=C(CN1CCN(C(=O)CNC(=O)c2ccc(-c3ccccc3)cc2)CC1)Nc1ccccc1Cl | · | · | ? | · | 8.2µM*
CN(Cc1cccc2cnccc12)C(=O)c1cc(COc2ccc(F)cc2F)on1 | -6% | ? | i | 16% | ?
COc1cccc(-c2nn(C)c3sc(C(=O)N4CCOCC4)cc23)c1 | 1% | 18µM* | i | 13% | i
Cc1cccc(-c2nnc(-c3cccc(NC(=O)Cc4cccs4)c3)o2)c1 | ? | ? | i | ? | 21µM*
COc1ccc(C(CNC(=O)CCNS(=O)(=O)c2ccc(Br)cc2)N2CCCC2)cc1 (stereo unspecified) | -10% | ? | i | 0% | ?
O=C(Nc1ccccc1C(=O)NC1CC1)c1ccc([N+](=O)[O-])o1 | 6.5µM* | ? | i | 16µM* | ?
Cn1c(C(c2cc3ccccc3n2C)c2cc3ccccc3n2C)cc2ccccc21 | · | · | 18µM* | · | ?
COc1nc(N/N=C/c2ccc(-c3ccccc3[N+](=O)[O-])o2)nc(N2CCOCC2)n1 | ? | ? | ? | 10µM* | ?
COC(=O)c1ccccc1NC(=O)C1CC(=O)N(c2ccc(C)c(C)c2)C1 (stereo unspecified) | 87% | -11% | i | ? | 21µM*
Cc1nc(C)c(CCNS(=O)(=O)c2ccc(C)c(C)c2)s1 | · | · | ? | · | 21µM*
Cc1cc(=O)oc2cc(OCC(=O)N3CCN(C(=O)C4COc5ccccc5O4)CC3)c(Cl)cc12 (stereo unspecified) | 3% | ? | i | 8% | i
Cc1nc(SCC(=O)NC2CCCC2)c2c(C)c(C)sc2n1 | 0% | 7% | i | ? | i
CC(C)(C)n1nnnc1CN1CCN(C(c2ccccc2)c2ccccc2)CC1 | -3% | 18µM* | i | 3% | ?
COc1ccc(CNC(=O)/C=C/c2ccc(S(=O)(=O)N3CCOCC3)cc2)cc1 | -4% | ? | i | -3% | i
CCn1c(SCC(=O)N2CCN(c3ccccc3)CC2)nnc1-c1ccoc1C | 3% | 16µM* | i | ? | ?
CC(C)Oc1ccc(C(=O)Nc2ccc(S(=O)(=O)N3CCN(C)CC3)cc2)cc1 | ? | ? | i | ? | i
CC(=O)Oc1ccc(C(=O)Nc2ccccc2C(=O)N2CCCCC2)cc1 | ? | 1% | i | 5% | i
SMILES | SW480 rereplic | ELG1 DNA repair | KB-3-1 tox | MCF10A rerep | KB-V1 MDR tox
COc1ccc(-c2nc3ccccc3nc2-c2ccc(OC)c(OC)c2)cc1OC | 20% | -16% | i | 1% | i
COc1ccc([C@H]2CC(=O)C=C(c3cc(C=O)ccc3OC)C2)cc1OC | ? | ? | ? | 89% | i
CC(C)CCOc1ccc(C2=NNC(=O)CC2)cc1 | 13% | ? | ? | 1% | 1.8µM*
CCCN1C(=O)C(O)(CC(=O)c2cccc(OC)c2)c2ccccc21 (stereo unspecified) | ? | 2% | i | 3% | i
COc1ccc(/C=N/Nc2nc(C)cc(-c3ccccc3)n2)cc1OC | ? | ? | i | ? | i
Cn1c(C2CC(=O)N(Cc3ccccc3)C2)nc2ccccc21 (stereo unspecified) | -3% | -2% | i | 0% | i
Clc1ccc(N2CCN(/N=C/c3ccncc3)CC2)cc1 | 2% | 21µM* | i | 19% | ?
CCOc1cc(C2NN=C(c3ccccc3)S2)ccc1OCc1ccccc1Cl (stereo unspecified) | 8% | ? | i | 9% | i
Cc1ccccc1NC(=O)CN1C(=O)NC(C)(c2ccc3c(c2)OCO3)C1=O (stereo unspecified) | -3%[9.22 µM] | 16% | i | -3% | i
Cc1nc(-c2ccccn2)sc1C(=O)Nc1ccc(F)cc1F | -10% | ? | i | -2% | 10µM*
O=C(Nc1cnn(Cc2c(Cl)cccc2Cl)c1)c1ccc([N+](=O)[O-])cc1 | -1% | ? | i | -6% | ?
N#Cc1ccccc1S(=O)(=O)N1CCN(C(=O)c2cccc(S(=O)(=O)N3CCCC3)c2)CC1 | 2% | · | i | -5% | ?
COc1ccc(C(=O)N2N=C(c3cccs3)CC2c2ccccc2O)cc1 (stereo unspecified) | 16µM* | ? | i | 24% | i
N#C/C(=C\C=C\c1ccccc1[N+](=O)[O-])C(=O)NC1CCCCC1 | ? | ? | i | 9.2µM* | ?
COc1ccc(O)c(C(=O)CC(=O)c2ccc(F)cc2)c1 | 19% | ? | ? | 0% | 2.9µM*
COc1ccc(/C=C/C(=O)NC(=S)NCCc2ccc(OC)c(OC)c2)cc1 | 10µM* | -2% | i | ? | ?
O=C(Nc1ccncc1)Nc1cccc(C(F)(F)F)c1 | 24% | ? | i | 23% | i
